Screening results (PubChem)
U2OS ROS induce: cancer cell ROS induction. U2OS ROS induction, H2DCF-DA fluorescence. ROS induction (% of piperlongumine), % at 10 µM. 46,000 compounds, 2% hits. AID 624156; in the data active = ROS induction above about 79%, passing the limit was not always enough;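 also: 0% = DMSO vehicle median and 100% = reference compound median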
* hit, by the source's call. This is one part of a sample in which hits are shown more often than they occur.

SMILES	U2OS ROS induce
C[C@@H]1CCCCO[C@@H](CN(C)C(=O)Nc2cccc3ccccc23)[C@@H](C)CN([C@H](C)CO)C(=O)c2cc(N(C)C)ccc2O1	40.2
C[C@@H]1CN([C@H](C)CO)C(=O)Cc2cc(NS(=O)(=O)c3cn(C)cn3)ccc2O[C@@H]1CN(C)S(=O)(=O)c1cn(C)cn1	-9.8
O=C(CSc1nc(-c2cccs2)cc(C(F)(F)F)n1)N1CCSCC1	26.6
CC(=O)OC[C@H]1O[C@@H](Oc2cc(OC(C)=O)c3c(=O)cc(-c4ccc(OC(C)=O)cc4)oc3c2)[C@H](OC(C)=O)[C@@H](OC(C)=O)[C@@H]1OC(C)=O	246.1*
C[C@@H]1CCCCO[C@H](CN(C)Cc2ccncc2)[C@@H](C)CN([C@H](C)CO)C(=O)c2cc(NC(=O)c3ccncc3)ccc2O1	5.3
O=C(c1cccs1)N(Cc1ccc(Br)cc1)c1ccc(F)cc1	10.8
C[C@H](CO)N1C[C@H](C)[C@H](CN(C)C(=O)Nc2ccccc2)Oc2ccc(NS(=O)(=O)c3cn(C)cn3)cc2C1=O	-0.8
C[C@@H]1CN([C@H](C)CO)C(=O)CCCn2cc(nn2)CO[C@H]1CN(C)Cc1ccc(Cl)c(Cl)c1	0.4
O=C1/C(=C/c2ccc3ccccc3c2)COc2ccccc21	102.7*
C[C@@H]1CN([C@H](C)CO)C(=O)c2cc(NC(=O)Cc3ccccc3)ccc2O[C@H]1CN(C)Cc1ccc(Oc2ccccc2)cc1	-1.4
O=C(Oc1ccc(N(Cc2cccs2)C2=NS(=O)(=O)c3ccccc32)cc1)c1ccccc1	56.7
C[C@@H]1CN([C@@H](C)CO)C(=O)c2cc(NC(=O)CCCCCC(=O)Nc3ccccc3N)ccc2O[C@@H]1CN(C)S(=O)(=O)c1cn(C)cn1	-9.4
COC(=O)c1ccccc1NC(=O)NC(C)c1cc(OC)ccc1OC (stereo unspecified)	2.7
COc1ccccc1OCC(=O)Nc1cccc(-c2nnc(-c3ccccc3)o2)c1	-2.4
C[C@H]1CN([C@@H](C)CO)C(=O)c2cc(NC(=O)Cc3ccccc3)ccc2O[C@H]1CN(C)Cc1ccccc1	-2.6
C[C@@H]1CCCCO[C@@H](CN(C)S(C)(=O)=O)[C@@H](C)CN([C@H](C)CO)C(=O)c2cc(NC(=O)Nc3ccc(C(F)(F)F)cc3)ccc2O1	12.5
Cc1cc(-c2nc(-c3ccnn3S(=O)(=O)c3cccc(C(F)(F)F)c3)cs2)no1	28.7
CCOC(=O)N1CC=C2C(C1)C(c1cccc(C(F)(F)F)c1)C(C#N)=C(N)C2(C#N)C#N (stereo unspecified)	14.0
O=C(Cn1cccc1C(=O)c1ccccc1)NC1CC1	-2.2
COc1cccc(S(=O)(=O)N(C)C[C@@H]2Oc3ncc(-c4cccc(F)c4)cc3C(=O)N([C@H](C)CO)C[C@@H]2C)c1	6.3
CCOC(=O)c1c(CSc2nc(C)ccc2C#N)oc2ccc(OC(C)=O)cc12	153.7*
COc1ccccc1Nc1nc(N)nc(CSc2ncccn2)n1	-4.7
Cc1cccc(C)c1NC(=O)COc1ccc2cc(-c3ccccc3)c(=O)oc2c1	-12.1
C[C@H]1CN([C@@H](C)CO)C(=O)Cc2cc(NC(=O)Nc3ccc(F)cc3)ccc2O[C@H]1CN(C)Cc1ccc(Oc2ccccc2)cc1	18.8
O=C(CSc1ncnc2c1nnn2Cc1ccc(F)cc1)OCc1ccccc1	46.0
SMILES	U2OS ROS induce
COc1ccc(S(=O)(=O)Nc2ccc3c(c2)CC(=O)N([C@@H](C)CO)C[C@H](C)[C@H](CN(C)S(=O)(=O)c2ccc(OC)cc2)O3)cc1	18.7
Cc1ccc(CSc2ncc(C(F)(F)F)cc2Cl)cc1	-9.0
CCN(CC(=O)Nc1ccc(C)c(C)c1)S(=O)(=O)c1ccc(C)cc1	-2.5
C[C@@H]1CN([C@H](C)CO)C(=O)c2cc(NC(=O)CCC(F)(F)F)ccc2O[C@H]1CN(C)Cc1ccc(-c2ccccc2)cc1	38.3
CC(=O)Nc1ccc(Nc2ncnc3c2c(-c2ccccc2)cn3-c2cccc(C)c2)cc1	96.9*
C[C@@H]1CCCCO[C@@H](CN(C)Cc2ccncc2)[C@@H](C)CN([C@H](C)CO)C(=O)c2cc(NC(=O)Nc3ccccc3)ccc2O1	-3.5
COc1ccc2c(c1)c(=O)oc1cc(OC(C)C)ccc12	114.2*
Fc1ccc(-n2nnc3c(SCc4ccc(C(F)(F)F)cc4)ncnc32)cc1	18.3
Cc1ccc(/C=C/c2onc3c(=O)[nH]nc(C)c23)cc1	118.8*
COc1ccc(-c2nnc(-c3ccc(S(=O)(=O)c4ccccc4)cc3)o2)cc1OC	126.1*
Cc1occc1C(=O)Nc1sc2c(c1C(=O)NCc1cccnc1)CCCC2	49.5
O=C(CSc1ncnc2c1nnn2Cc1ccccc1)NCc1ccccc1	25.5
